JMJD2A Tudor: qHTS Assay for Inhibitors of JMJD2A-Tudor Domain; AlphaScreen JMJD2A-Tudor / H3K4me3 peptide binding; Potency, µM (series often up to 114 µM), inactives show at the top dose activity change, negative = inhibition, hits mostly inhibitors; 390,000 tested, 4.4% active; Lysine-specific demethylase 4A (Homo sapiens), O75164; AID 504339, 2011; note: % is set by controls: 0 for no effect and ±100 for the full control effect; nearly all actives have a fitted effect of over 50% in size
G9a block: qHTS Assay for Inhibitors of Histone Lysine Methyltransferase G9a | Histone-lysine N-methyltransferase EHMT2 (Homo sapiens), Q96KQ7 | 350,000 tested, 8.8% active | G9a H3K9 monomethylation, AlphaScreen, 2 h | AID 504332, 2011 | Potency, µM (doses to about 102 µM), for inactives: top-dose activity, negative = inhibition, most hits filed as inhibitors; note: % is set by controls: 0 for no effect and ±100 for the full control effect; nearly all actives have a fitted effect of over 75% in size
Target sequence (Q96KQ7 913-1193 limits assumed): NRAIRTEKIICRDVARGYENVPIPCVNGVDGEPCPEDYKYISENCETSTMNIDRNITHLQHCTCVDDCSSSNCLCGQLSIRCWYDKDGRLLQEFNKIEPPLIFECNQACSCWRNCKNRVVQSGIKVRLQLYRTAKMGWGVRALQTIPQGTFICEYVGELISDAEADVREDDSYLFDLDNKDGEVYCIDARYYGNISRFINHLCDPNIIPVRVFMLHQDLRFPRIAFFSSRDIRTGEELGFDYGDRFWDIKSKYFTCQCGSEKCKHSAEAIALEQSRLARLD
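G9a (20 nM) preincubated 15 min RT with compounds, then 500 nM biotinylated H3K9 peptide and 20 uM SAM added; 2 h RT reaction. Monomethyl-H3K9 product detected by AlphaScreen with anti-H3K9me1 antibody, streptavidin donor and anti-rabbit IgG acceptor beads.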
HP1b chromo inh: HTS for Inhibitors of HP1-beta Chromodomain Interactions with Methylated Histone Tails | Chromobox protein homolog 1 (Homo sapiens), P83916 | AlphaScreen HP1-beta / biotin-H3K9me3 peptide binding | Potency, µM (doses to about 114 µM), without a hit: at the highest dose activity change, negative = inhibition, most hits filed as inhibitors | 390,000 tested, 0.56% active; note: nearly all actives have a fitted effect of over 70% in size
Target sequence (P83916 whole entry, looked up): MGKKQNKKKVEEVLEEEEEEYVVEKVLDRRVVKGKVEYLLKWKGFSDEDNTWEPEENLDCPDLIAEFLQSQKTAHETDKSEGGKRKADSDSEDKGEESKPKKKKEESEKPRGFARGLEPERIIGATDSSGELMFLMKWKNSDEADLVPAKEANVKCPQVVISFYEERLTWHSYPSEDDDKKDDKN
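HP1-beta protein (50 nM final) preincubated 30 min at room temperature with biotinylated H3(1-18)K9me3 peptide (50 nM) in PBS pH 7.4, 0.01% Tween-20, then compound added for 30 min. AlphaScreen streptavidin donor/nickel chelate acceptor beads (10 ug/mL final), 30 min dark, luminescence read.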
BAZ2B inh: qHTS Assay for Inhibitors of BAZ2B; Bromodomain adjacent to zinc finger domain protein 2B (Homo sapiens), Q9UIF8; AlphaScreen BAZ2B-H3K14Ac peptide displacement; Potency, µM (top dose mostly 114 µM), without a hit: at the top dose activity change, negative = inhibition, hits mostly inhibitors; 360,000 tested, 4.4% active; note: % is set by controls: 0 for no effect and ±100 for the full control effect; nearly all actives have a fitted effect of over 60% in size
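Inhibition is scored as reduced AlphaScreen emission. The BAZ2B/b-H3(5-23)K14Ac complex (50 nM each) in PBS pH 7.4, 0.01% Tween-20 meets compound (up to 110 uM) for 30 min at RT before bead addition.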
Sfp inh: qHTS Assay for Inhibitors of Bacillus subtilis Sfp phosphopantetheinyl transferase (PPTase); 4'-phosphopantetheinyl transferase ffp (Bacillus subtilis), Q9F4F7; Biochemical Sfp PPTase activity, qHTS; Potency, µM, without a hit: largest response in the series, negative = inhibition, usual class: inhibitors; 310,000 tested, 3.5% active;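 note: the enzyme is Sfp with the accession as filed and its product quenches rhodamine fluorescence; 0% = enzyme reaction without inhibitor and -100% = no enzyme wells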
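With Hepes-Na pH 7.6 buffer containing 10 mM MgCl2, Sfp (15 nM) modified BHQ-2-YbbR (12.5 uM) using rhodamine-CoA (5 uM). Two reads 30 minutes apart at 525/598 nm yielded each well's rate.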
* = called active by the depositor; u = inconclusive; x = no result given; ! = not confirmed by another sample; [ ] = remark or other dose. The list is not random: actives were taken first. Their share in the collection is about 12%. Calls come from the whole dose curve; as a rule, active = well fitted curve in the direction sought with a large enough effect; inconclusive = small, poorly fitted or top-dose-only effect, or another doubt; inactive = no such curve, though single readings can be large; an effect the other way counts as inactive or inconclusive. Potency is the fitted concentration of half-maximal effect.

SMILES	JMJD2A Tudor	G9a block	HP1b chromo inh	BAZ2B inh	Sfp inh
O=C(NC1CC1)C1CCN(S(=O)(=O)c2cc([N+](=O)[O-])ccc2Cl)CC1	8.9µM*	u	7%	32µM*	x
CCN(c1ccc(OC)cc1)S(=O)(=O)c1nnc(NC(=O)COc2ccc(F)cc2)s1	35µM*!	-50%	13%	-26%	3%
COc1cc(C(=O)N2CCN(C3CCCCC3)CC2)cc(OC)c1OC	56µM*	x	u	u	-18%
O=C(CSc1nnc(CNC(=O)c2ccccc2)o1)Nc1nccs1	u	35%	49%	79µM*	13%
O=C(NNS(=O)(=O)c1ccccc1[N+](=O)[O-])c1ccc(O)cc1	5.6µM*	u	u	50µM*	7%
COc1ccc(-c2nc(CCNC(=O)c3cc(OC)c(OC)c(OC)c3)cs2)cc1	-1%	0%[59 µM]	22%[57 µM]	3%	x
CCCNC(=O)C(NS(=O)(=O)c1ccc2c(c1)c(=O)n(C)c(=O)n2C)c1ccccc1 (configuration not stated)	-13%	40µM*	37%	-2%	12%
[O-]/[N+](=C\c1ccc(F)cc1)c1ccccc1	-1%	7.9µM*	4%	3%	-18%
O=C(Nc1ccc(F)cc1F)c1cc2nc(-c3ccco3)cc(C(F)(F)Cl)n2n1	-18%	24%[59 µM]	44%	4%	x
Cc1c(Cl)cccc1NC(=S)NC(=O)c1cncc(Br)c1	-9%	x	-22%	x	x
CC(=O)Nc1cccc(NC(=O)C2CC(=O)N(CCc3ccc(F)cc3)C2)c1 (configuration not stated)	-12%	7%	21%	3%	0%
COc1ccc(-n2c(O)c(/C=N/NS(=O)(=O)c3cccc([N+](=O)[O-])c3)c3ccccc3c2=O)cc1OC	u	40µM*	3%	50µM*	-14%
CC1CCCC(NC(=O)c2ccc3c(c2)NC(=O)CS3)C1C (configuration not stated)	22%	-13%	44%	-10%	11%
Cc1cccc(NC(c2ccccc2C)c2ccc3ccc(C)nc3c2O)n1 (configuration not stated)	u	u	-13%	22µM*	x
O=c1c(N2CCOCC2)c(N2CCOCC2)c1=O	-4%	x	52%	1%	-13%
Cc1oc(-c2ccccc2F)nc1CSCC(=O)N1CCN(c2ccccc2)CC1	-30%	u	-6%	u	x
Cc1ccc(NC(=O)CSc2nnc(-c3cc4occc4n3C)n2-c2ccccc2C)c(C)c1	u	u	5%	u	x
CCN1C(C(=O)c2ccccc2)=C(OC(=O)COc2ccccc2)c2ccccc2S1(=O)=O	35µM*	13µM*	2%	u	x
COc1cc(/C=N\Nc2cc(=O)n(C)c(=O)n2C)ccc1O	-3%	6%[59 µM]	14%	-4%	-6%
Oc1nc(Nc2cccc(Cl)c2)sc1/C=C1\C=Nc2ccccc21	u	u	-17%	-38%	-2%
N#CC12C(N)=NC3(OCCO3)C1(C#N)C1=C(CCC1)NC2c1ccccc1 (configuration not stated)	-8%	u	32%	0%	-10%
CCN(CC)c1ccc(/C=N/N2CCN(Cc3ccc(C)cc3)CC2)c(O)c1	u	-50%[12.7 µM]	u	-12%	2%
CN1CCc2c(sc(NC(=O)C3CCCCC3)c2C(N)=O)C1	-12%	1%	35%	10%	-5%
COCCCNC(=O)C1CCC(Cn2c(=O)c3sccc3n(C)c2=O)CC1 (configuration not stated)	-15%	21%[59 µM]	107%	-8%	x
COc1ccc(OC)c(NC(=O)c2cn(C)c(=O)c3cc(OC)c(OC)cc23)c1	-16%	40µM*	8%	-36%	21%
SMILES	JMJD2A Tudor	G9a block	HP1b chromo inh	BAZ2B inh	Sfp inh
CCc1ccc(S(=O)(=O)c2c[nH]c3cc(OC)c(OC)cc3c2=O)cc1	-4%	3%[59 µM]	37%	1%	x
COc1ccc(C(=O)Nc2c(O)ccc3ccccc23)cc1OC	-21%	x	13%	x	x
c1ccc(-c2ccc(C3=Nn4c(Cn5nnc6ccccc65)nnc4SC3)cc2)cc1	u	8.9µM*	16µM*	6%[57.1 µM]	28µM*
Cc1ccc(SC2=C(N(C)C)C(=O)c3ccccc3C2=O)cc1	5.6µM*	x	u	x	x
C=CCOc1cccc(C2/C(=C(\O)c3ccc4c(c3)OCCO4)C(=O)C(=O)N2Cc2cccnc2)c1 (configuration not stated)	u	x	-2%	50µM*	15%
Cc1cc(C)c2c(=O)[nH]c(SCC(=O)Nc3ccccc3)nc2n1	-15%	16%[59 µM]	21%	2%	-20%
COc1ccccc1Nc1ccncc1[N+](=O)[O-]	-24%	-7%	5%	-14%	9%
CC1=CC(=Nc2c(C)n(C)n(-c3ccccc3)c2=O)C=CC1=O	x	10µM*	x	45µM*	8.9µM*
Cc1ccc(-n2ncc3c2CC(C)(C)CC3NC(=O)CCn2cncn2)cc1 (configuration not stated)	-9%	25%	14%	-2%	21%
C=CC[n+]1c(/C=C/c2ccc(OC(C)=O)c(OC)c2)ccc2ccccc21	2%	79µM*	39%	-7%	6%
COc1ccc(C(=S)N(C)C)cc1OC	-14%	u	u	-16%	45µM*
Cc1cc(O)c(Oc2cc(C)cc(O)c2O)c(O)c1	40µM*	0.89µM*	u	u	5µM*
Nc1nc(N)nc(-c2ccccn2)n1	50µM*	-44%[59 µM]	22%	20µM*	-8%
COc1ccccc1/C=N\NC(=O)c1c(C)nc2ccc(Cl)cn12	-6%	0%[59 µM]	22%	11%	19%
N#C/C(=C\c1c(Oc2ccc(F)cc2)nc2ccccn2c1=O)c1nc2ccccc2s1	-16%	2.2µM*	40%	-4%	x
Cc1cc(NC(=O)Cn2cc([N+](=O)[O-])cn2)no1	3%	50µM*	46%	-15%	-18%
CCN1CCN(CCC(=O)Nc2cc(C)ccc2C)CC1	-10%	5%	32%	-1%	17%
CCc1nnc(SCC(=O)Nc2ccc(F)cc2F)c2cc3sc(C)cc3n12	-4%	-36%[59 µM]	54%	-8%	x
COc1ccc2[nH]cc(CCNc3ccnc(-c4c(C)noc4C)n3)c2c1	x	34%[0.501 µM]	x	x	11%
CCN(CCCNC(=O)CC(C(=O)N1CCc2ccccc21)n1ccnc1)c1cccc(C)c1 (configuration not stated)	50µM*	u	-34%	37%	6%
COc1ccc2c(CC(=O)Nc3ccc(C)cc3)coc2c1	-18%	-19%[59 µM]	-6%	-15%	x
CCOC(=O)C1=C(C)N(c2ccc(C)cc2)C(=O)/C1=C\c1cccs1	13µM*	x	u	10µM*	-16%
COc1cc(/C=C2/SC(=S)N(CC(=O)O)C2=O)ccc1OC(=O)c1cccs1	u	50µM*	u	u	u

Bioassay records deposited in PubChem by National Center for Advancing Translational Sciences (NCATS).
